Assay results as given in the supplement of paper PMC4022240.
± gives the standard deviation.

What was measured:
Experiment in all cases: peptide microarray binding signal (635 nm), min-max normalized on array (fraction of array maximum); higher = stronger binding
[1] = target: T1, HaloTag-ATRX ADD domain (163-292)
T1 chain: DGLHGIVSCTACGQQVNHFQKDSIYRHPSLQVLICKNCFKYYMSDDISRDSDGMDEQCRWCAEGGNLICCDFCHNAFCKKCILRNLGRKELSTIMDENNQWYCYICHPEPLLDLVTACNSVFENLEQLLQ
Method in brief: (§1)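 Arrays carried histone 13-mer peptide–cellulose conjugates printed in triplicate on nitrocellulose alongside a Cy3 tracer. After overnight blocking at 4°C, they were incubated for 1 h at 4°C with biotin-labelled HaloTag reader fusions (10 nM to 1 μM) plus streptavidin-Alexa Fluor 647, or with rabbit histone antibodies (1:10,000 to 1:2,000) plus anti-rabbit Alexa 647. Scanning on an Axon GenePix 4000B used 635 nm for signal and 532 nm for misprints. The binding signal reported is each triplicate's mean spot intensity after per-library min-max scaling.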

[2] = target: HaloTag-ING2 PHD (mouse Ing2 200-280)
Method in brief: as §1

[3] = target: anti-H3K4me3 antibody ab8580
Method in brief: as §1

[4] = target: anti-H3K9me3 antibody ab8898
Method in brief: as §1

[5] = peptide region: H3 50-62, peptide modifications: H3K56me1 H3S57ph, binder concentration: 1:2,000 dilution
[6] = peptide region: H3 50-62, peptide modifications: H3K56me1 H3S57ph, binder concentration: 1:10,000 dilution
[7] = peptide region: H3 50-62, peptide modifications: H3K56me2 H3S57ph, binder concentration: 1:2,000 dilution
[8] = peptide region: H3 50-62, peptide modifications: H3K56me2 H3S57ph, binder concentration: 1:10,000 dilution
[9] = peptide region: H3 73-85, peptide modifications: H3K79me1, binder concentration: 1:2,000 dilution
[10] = peptide region: H3 73-85, peptide modifications: H3K79me1, binder concentration: 1:10,000 dilution
[11] = peptide region: H3 73-85, binder concentration: 1:2,000 dilution
[12] = peptide region: H3 73-85, binder concentration: 1:10,000 dilution
[13] = peptide region: H3 50-62, peptide modifications: H3K56ac, binder concentration: 1:2,000 dilution
[14] = peptide region: H3 50-62, peptide modifications: H3K56ac, binder concentration: 1:10,000 dilution
[15] = peptide region: H3 73-85, peptide modifications: H3K79me2, binder concentration: 1:2,000 dilution
[16] = peptide region: H3 73-85, peptide modifications: H3K79me2, binder concentration: 1:10,000 dilution
[17] = peptide region: H3 50-62, peptide modifications: H3S57ph, binder concentration: 1:2,000 dilution
[18] = peptide region: H3 50-62, peptide modifications: H3S57ph, binder concentration: 1:10,000 dilution
[19] = peptide region: H3 50-62, peptide modifications: H3K56ac H3T58ph, binder concentration: 1:2,000 dilution
[20] = peptide region: H3 50-62, peptide modifications: H3K56ac H3T58ph, binder concentration: 1:10,000 dilution
[21] = peptide region: H3 50-62, peptide modifications: H3K56me2 H3T58ph, binder concentration: 1:2,000 dilution
[22] = peptide region: H3 50-62, peptide modifications: H3K56me2 H3T58ph, binder concentration: 1:10,000 dilution
[23] = peptide region: H3 73-85, peptide modifications: H3K79me2 H3T80ph, binder concentration: 1:2,000 dilution
[24] = peptide region: H3 73-85, peptide modifications: H3K79me2 H3T80ph, binder concentration: 1:10,000 dilution

EIRRYQKSTELLI [H3 50-62 E I R R Y Q Kme Sph T E L L I]
peptide microarray binding signal ([1]; peptide region: H3 50-62, peptide modifications: H3K56me1 H3S57ph, binder concentration: 50 nM): 0.00125 ± 3.7e-05 | peptide microarray binding signal ([1]; peptide region: H3 50-62, peptide modifications: H3K56me1 H3S57ph, binder concentration: 500 nM): 0.00143 ± 2.3e-05 | peptide microarray binding signal ([2]; peptide region: H3 50-62, peptide modifications: H3K56me1 H3S57ph, binder concentration: 10 nM): 0.00209 ± 2.4e-05 | peptide microarray binding signal ([2]; peptide region: H3 50-62, peptide modifications: H3K56me1 H3S57ph, binder concentration: 100 nM): 0.00085 ± 2.5e-05 | peptide microarray binding signal [3, 5]: 0.000264 ± 7.4e-06 | peptide microarray binding signal [3, 6]: 0.000342 ± 3.8e-06 | peptide microarray binding signal [4, 5]: 0.000861 ± 8.7e-05 | peptide microarray binding signal [4, 6]: 0.000519 ± 5.6e-06

EIRRYQKSTELLI [H3 50-62 E I R R Y Q Kme2 Sph T E L L I]
peptide microarray binding signal ([1]; peptide region: H3 50-62, peptide modifications: H3K56me2 H3S57ph, binder concentration: 50 nM): 0.00113 ± 1.5e-05 | peptide microarray binding signal ([1]; peptide region: H3 50-62, peptide modifications: H3K56me2 H3S57ph, binder concentration: 500 nM): 0.00124 ± 2.3e-05 | peptide microarray binding signal ([2]; peptide region: H3 50-62, peptide modifications: H3K56me2 H3S57ph, binder concentration: 10 nM): 0.00269 ± 0.00012 | peptide microarray binding signal ([2]; peptide region: H3 50-62, peptide modifications: H3K56me2 H3S57ph, binder concentration: 100 nM): 0.00128 ± 1.3e-05 | peptide microarray binding signal [3, 7]: 0.000378 ± 3.9e-06 | peptide microarray binding signal [3, 8]: 0.000342 ± 3.8e-06 | peptide microarray binding signal [4, 7]: 0.000725 ± 3.3e-05 | peptide microarray binding signal [4, 8]: 0.000634 ± 1.2e-05

EIAQDFKTDLRFQ [H3 73-85 E I A Q D F Kme T D L R F Q]
peptide microarray binding signal ([1]; peptide region: H3 73-85, peptide modifications: H3K79me1, binder concentration: 50 nM): 0.00649 ± 0.00015 | peptide microarray binding signal ([1]; peptide region: H3 73-85, peptide modifications: H3K79me1, binder concentration: 500 nM): 0.02 ± 0.0022 | peptide microarray binding signal ([2]; peptide region: H3 73-85, peptide modifications: H3K79me1, binder concentration: 10 nM): 0.0116 ± 0.0014 | peptide microarray binding signal ([2]; peptide region: H3 73-85, peptide modifications: H3K79me1, binder concentration: 100 nM): 0.00475 ± 0.00052 | peptide microarray binding signal [3, 9]: 0.00198 ± 0.00026 | peptide microarray binding signal [3, 10]: 0.00234 ± 9.2e-05 | peptide microarray binding signal [4, 9]: 0.0079 ± 0.00033 | peptide microarray binding signal [4, 10]: 0.00357 ± 0.00023

EIAQDFKTDLRFQ [H3 73-85 E I A Q D F K T D L R F Q]
peptide microarray binding signal ([1]; peptide region: H3 73-85, binder concentration: 50 nM): 0.0048 ± 0.00013 | peptide microarray binding signal ([1]; peptide region: H3 73-85, binder concentration: 500 nM): 0.0155 ± 0.00056 | peptide microarray binding signal ([2]; peptide region: H3 73-85, binder concentration: 10 nM): 0.008 ± 0.00096 | peptide microarray binding signal ([2]; peptide region: H3 73-85, binder concentration: 100 nM): 0.00248 ± 6.3e-05 | peptide microarray binding signal [3, 11]: 0.000264 ± 5.6e-06 | peptide microarray binding signal [3, 12]: 0.00228 ± 0.0003 | peptide microarray binding signal [4, 11]: 0.00308 ± 0.00021 | peptide microarray binding signal [4, 12]: 0.00236 ± 6.4e-05

EIRRYQKSTELLI [H3 50-62 E I R R Y Q Kac S T E L L I]
peptide microarray binding signal ([1]; peptide region: H3 50-62, peptide modifications: H3K56ac, binder concentration: 50 nM): 0.0121 ± 0.00021 | peptide microarray binding signal ([1]; peptide region: H3 50-62, peptide modifications: H3K56ac, binder concentration: 500 nM): 0.0135 ± 0.0015 | peptide microarray binding signal ([2]; peptide region: H3 50-62, peptide modifications: H3K56ac, binder concentration: 10 nM): 0.00913 ± 0.00065 | peptide microarray binding signal ([2]; peptide region: H3 50-62, peptide modifications: H3K56ac, binder concentration: 100 nM): 0.0108 ± 0.00062 | peptide microarray binding signal [3, 13]: 0.0016 ± 0.00024 | peptide microarray binding signal [3, 14]: 0.00211 ± 0.00015 | peptide microarray binding signal [4, 13]: 0.00222 ± 0.00049 | peptide microarray binding signal [4, 14]: 0.00173 ± 6.6e-05

EIAQDFKTDLRFQ [H3 73-85 E I A Q D F Kme2 T D L R F Q]
peptide microarray binding signal ([1]; peptide region: H3 73-85, peptide modifications: H3K79me2, binder concentration: 50 nM): 0.002539 ± 2.2e-05 | peptide microarray binding signal ([1]; peptide region: H3 73-85, peptide modifications: H3K79me2, binder concentration: 500 nM): 0.00633 ± 0.00033 | peptide microarray binding signal ([2]; peptide region: H3 73-85, peptide modifications: H3K79me2, binder concentration: 10 nM): 0.00281 ± 3.1e-05 | peptide microarray binding signal ([2]; peptide region: H3 73-85, peptide modifications: H3K79me2, binder concentration: 100 nM): 0.00376 ± 0.00014 | peptide microarray binding signal [3, 15]: 0.00106 ± 6.2e-05 | peptide microarray binding signal [3, 16]: 0.00097 ± 2e-05 | peptide microarray binding signal [4, 15]: 0.0117 ± 0.004 | peptide microarray binding signal [4, 16]: 0.00709 ± 0.00024

EIRRYQKSTELLI [H3 50-62 E I R R Y Q K Sph T E L L I]
peptide microarray binding signal ([1]; peptide region: H3 50-62, peptide modifications: H3S57ph, binder concentration: 50 nM): 0.000878 ± 5.7e-05 | peptide microarray binding signal ([1]; peptide region: H3 50-62, peptide modifications: H3S57ph, binder concentration: 500 nM): 0.00167 ± 0.00017 | peptide microarray binding signal ([2]; peptide region: H3 50-62, peptide modifications: H3S57ph, binder concentration: 10 nM): 0.00179 ± 2.8e-05 | peptide microarray binding signal ([2]; peptide region: H3 50-62, peptide modifications: H3S57ph, binder concentration: 100 nM): 0.00085 ± 3.4e-05 | peptide microarray binding signal [3, 17]: 0.000132 ± 5.8e-06 | peptide microarray binding signal [3, 18]: 0.000228 ± 4.4e-06 | peptide microarray binding signal [4, 17]: 0.000755 ± 0.00012 | peptide microarray binding signal [4, 18]: 0.000461 ± 8.7e-06

EIRRYQKSTELLI [H3 50-62 E I R R Y Q Kac S Tph E L L I]
peptide microarray binding signal ([1]; peptide region: H3 50-62, peptide modifications: H3K56ac H3T58ph, binder concentration: 50 nM): 0.00141 ± 1.8e-05 | peptide microarray binding signal ([1]; peptide region: H3 50-62, peptide modifications: H3K56ac H3T58ph, binder concentration: 500 nM): 0.001381 ± 1.3e-05 | peptide microarray binding signal ([2]; peptide region: H3 50-62, peptide modifications: H3K56ac H3T58ph, binder concentration: 10 nM): 0.002924 ± 2.8e-05 | peptide microarray binding signal ([2]; peptide region: H3 50-62, peptide modifications: H3K56ac H3T58ph, binder concentration: 100 nM): 0.00149 ± 1.5e-05 | peptide microarray binding signal [3, 19]: 0.0004719 ± 4.7e-06 | peptide microarray binding signal [3, 20]: 0.000514 ± 5.5e-06 | peptide microarray binding signal [4, 19]: 0.000468 ± 1.8e-05 | peptide microarray binding signal [4, 20]: 0.00104 ± 5.9e-05

EIRRYQKSTELLI [H3 50-62 E I R R Y Q Kme2 S Tph E L L I]
peptide microarray binding signal ([1]; peptide region: H3 50-62, peptide modifications: H3K56me2 H3T58ph, binder concentration: 50 nM): 0.00116 ± 2.9e-05 | peptide microarray binding signal ([1]; peptide region: H3 50-62, peptide modifications: H3K56me2 H3T58ph, binder concentration: 500 nM): 0.00181 ± 4.2e-05 | peptide microarray binding signal ([2]; peptide region: H3 50-62, peptide modifications: H3K56me2 H3T58ph, binder concentration: 10 nM): 0.00286 ± 0.00011 | peptide microarray binding signal ([2]; peptide region: H3 50-62, peptide modifications: H3K56me2 H3T58ph, binder concentration: 100 nM): 0.000992 ± 1.1e-05 | peptide microarray binding signal [3, 21]: 0.000415 ± 1.5e-05 | peptide microarray binding signal [3, 22]: 0.000456 ± 4.9e-06 | peptide microarray binding signal [4, 21]: 0.00199 ± 0.00011 | peptide microarray binding signal [4, 22]: 0.000923 ± 1.9e-05

EIAQDFKTDLRFQ [H3 73-85 E I A Q D F Kme2 Tph D L R F Q]
peptide microarray binding signal ([1]; peptide region: H3 73-85, peptide modifications: H3K79me2 H3T80ph, binder concentration: 50 nM): 0.00103 ± 3.4e-05 | peptide microarray binding signal ([1]; peptide region: H3 73-85, peptide modifications: H3K79me2 H3T80ph, binder concentration: 500 nM): 0.000714 ± 1.2e-05 | peptide microarray binding signal ([2]; peptide region: H3 73-85, peptide modifications: H3K79me2 H3T80ph, binder concentration: 10 nM): 0.002089 ± 1.2e-05 | peptide microarray binding signal ([2]; peptide region: H3 73-85, peptide modifications: H3K79me2 H3T80ph, binder concentration: 100 nM): 0.000992 ± 1.1e-05 | peptide microarray binding signal [3, 23]: 0.000283 ± 5.1e-06 | peptide microarray binding signal [3, 24]: 0.000799 ± 5.8e-05 | peptide microarray binding signal [4, 23]: 0.000438 ± 1.8e-05 | peptide microarray binding signal [4, 24]: 0.000634
